Laboratory results taken from PubChem BioAssay (NCATS).
Several values for one entry are separate records, joined by “and”; a condition that tells them apart may be missing. Equal entries are not always repeated. Records with an inconclusive call do not appear. Unmarked numbers belong to inactive results. Activity calls are given as the source filed them. Calls come from the whole dose curve; as a rule, active = well fitted cell-killing curve with a large enough effect; inconclusive = small, poorly fitted or top-dose-only effect, or effect the other way; inactive = flat fitted curve, though single readings scatter.

Test: qHTS assay for cell viability of HEK293 cells (AID 743288); note: nearly all actives have a fitted effect of over 50% in size
Conditions: ATP luminescence (CellTiter-Glo), 18 h; max response: stronger effect = lower value
Text: National Center for Advancing Translational Sciences [NCATS]
NIH Chemical Genomics Center [NCGC]
U.S. Environmental Protection Agency [EPA]
National Institutes of Environmental Health Sciences [NIEHS]
National Toxicology Program [NTP]
U.S. Food and Drug Administration [FDA]
The CellTiter-Glo Luminescent Cell Viability Assay (Promega, Madison, WI) is a homogeneous method to determine the number of viable cells in culture based on quantitation of the ATP present, which signals the presence of metabolically active cells. This cell viability assay was used to screen environmental chemicals in the Hek293 cell line.
Tox21 Assay Protocol Summary:
Cell viability after compound treatment was measured using a luciferase-coupled ATP quantitation assay (CellTiter-Glo viability assay, Promega, Madison, WI) in parental HEK293 cells. Total intracellular ATP content corresponds to the number of metabolically competent cells after compound treatment. The cells were dispensed at 2,000 cells/5 uL/well in 1,536-well white/solid bottom assay plates using a Flying Reagent Dispenser (Aurora Discovery, San Diego, CA). The cells were incubated a minimum of 5 h at 37 C, followed by the addition of 23 nL of compounds dissolved in DMSO, positive controls or DMSO only using a pintool work station (Kalypsys, San Diego, CA). The assay plates were incubated for 18 h at 37 C, followed by the addition of 5 uL/well of CellTiter-Glo reagent. After 30 min incubation at room temperature, the luminescence intensity of the plates was measured using a ViewLux plate reader (PerkinElmer, Shelton, CT).
% is set by controls: 0 for no effect and ±100 for the full control effect; potency is the fitted concentration of half-maximal effect.

Structure (SMILES)	max response	Potency
C/C=C\c1ccc(OC)cc1	8.66%	
CCO[Si](CCCN)(OCC)OCC	-4.38% and -9.06%	
Cc1ccc(N)c([N+](=O)[O-])c1	-10.6% and -7.86%	
Cc1c(N=C=O)cccc1N=C=O	8.57% and -7.81%	
OCCNCCO	2.85% and -11.3%	
c1ccc2c(c1)c1cccc3ccc4cccc2c4c31	0.963% and -16.2%	
COc1c2ccoc2cc2oc(=O)ccc12	-2.26%	
CCCCCCCCO	3.94% and -5.81% and -6.7%	
O=C1CCc2ccccc2O1	-0.285%	
CCCCCCCCCCCCCC(=O)O	2.25% and -11.5%	
O=C(O)c1ccccc1	-1.04%	
S=C1NC=NC2N=CNC12 (stereo not given)		2240 nM (active)
c1ccc2c(c1)[nH]c1ccccc12	-7.42% and -16.3%	
O=C(O)c1ccccc1C(c1ccc(O)cc1)c1ccc(O)cc1	-11.1% and 2.2%	
CCC(O)OC(O)CC (stereo not given)	-2.73% [middle of 4 runs]	
COc1ccc(/C=C/c2cc(OC)cc(=O)o2)cc1	-19.9%	
C=CC(=C)CCC=C(C)C	1.18%	
O=C(O[C@@H]1Cc2c(O)cc(O)cc2O[C@@H]1c1cc(O)c(O)c(O)c1)c1cc(O)c(O)c(O)c1	-1.55%	
ClCCCl	-0.0928% and -7.5% and -2.25%	
COC(=O)CCCCC(=O)OC	-0.912% and -4.94% and -1.91%	

Structure (SMILES)	max response	Potency
CC(C)=CCCC(C)CCO (stereo not given)	0.805% and -8.34%	
Cc1ccccc1C	-12.4% and -5.18%	
COc1ccc2nc(N)sc2c1	3.97% and -4.38%	
Clc1cc(Cl)c(Cl)c(Cl)c1Cl	-16.4% and -15.3%	
CCCCC(CC)CN (stereo not given)	2.8% and -10%	
CCCN(CCC)C(=O)SCC	-7.69% and -8.5%	
CC1=CC(C)(C)Nc2ccccc21	-4.28% and -1.89%	
CN(C)C=O	-10.8% and 1.33% and 0.809%	
C=CCOC(=O)c1ccccc1C(=O)OCC=C	7.73% and -19.3%	
c1ccc2scnc2c1	11.2%	
Nc1ccc(S(=O)(=O)O)cc1	-3.43% and 3.86%	
CN(C)CCCCCCN(C)C	-4.75%	
O=S(=O)(O)c1ccccc1	8.35%	
Nc1ccc(Cl)cc1Cl	1.15% and -5.99%	
O=C(O)CCCCCCCCC(=O)O	-12.5%	
CCCCCCCCCCCC(=O)O	-8.75% and -7.33%	
COc1cc(/C=C/c2ccccc2)oc(=O)c1	-23%	
Cc1ccc([N+](=O)[O-])cc1N	-2.6% and -12%	
CCCCOCCO	4.48% and -11.2% and -7.95%	
C1OCOCO1	-3.72%	
